# For some assays here: Entries with a potency or affinity are not part of this list. Active and inactive are the calls of the source.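 How the source made its calls, unless noted: active means hit in primary screen, with calcium signal over 5 SD above buffer well mean in both duplicates; inactive means the rest.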
# Key:
# [1] = test system: TRPC4 beta (transient receptor potential cation channel C4), mouse; experiment: TRPC4 cation channel opening, retest – cell-based, Fluo4 calcium, HEK293 TRPC4beta/mu-opioid, duplicates, 10 µM, confirmation (AID 2426;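 active means fluorescence ratio normalized to control raised more than 50% in primary screen plus both repeat runs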;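 on activation: percent rise of integrated ratio over buffer wells lacking compound which define 0%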); details: Fluo4 calcium fluorescence, at 10 µM; stronger effect = higher value
# [2] = test system: transient receptor potential cation channel C4 beta (TRPC4), mouse; experiment: TRPC4 cation channel opening, second retest – cell-based, second round, Fluo4, HEK293 TRPC4beta/mu-opioid, 1 µM, confirmation (AID 2461;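 active means primary screen active and over 50% activation in each of two duplicate runs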;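 on activation: 0% = wells without test compound as baseline of integrated fluorescence ratio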); details: Fluo4 calcium fluorescence, at 1 µM; stronger effect = higher value
# [3] = test system: TRPC4 (transient receptor potential cation channel C4 beta), mouse; experiment: potentiation of DAMGO EC20 TRPC4 response – cell-based, second round, Fluo-4, HEK293 TRPC4beta/mu-opioid, 1 µM, confirmation (AID 2554;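 active means primary screen hit whose fluorescence ratio, in both repeats, exceeds the weak agonist control mean by 3 SD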); details: DAMGO EC20, Fluo-4 calcium flux, at 1 µM; stronger effect = higher value
# [4] = test system: TRPC4 beta (transient receptor potential cation channel C4), mouse; experiment: potentiation of DAMGO EC20 TRPC4 response – cell-based, Fluo-4, HEK293 TRPC4beta/mu-opioid, confirmation (AID 2555;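 active means primary screen hit whose calcium fluorescence ratio, in both repeats, exceeds the weak agonist control mean by 3 SD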); details: DAMGO EC20, Fluo-4 calcium flux, at 10 µM; stronger effect = higher value
# [5] = molecular target: Short transient receptor potential channel 4 (Mus musculus) (UniProt Q9QUQ5); experiment: blockers of DAMGO-evoked TRPC4 calcium flux – cell-based, Fluo4, HEK293 TRPC4beta/mu-opioid, confirmation (AID 2636;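 active means calcium signal cut by more than 3 SD below the full-agonist control yet still positive, in both repeats and the earlier primary screen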); details: at 10 µM; stronger effect = higher value
# [6] = molecular target: Short transient receptor potential channel 4 (Mus musculus) (UniProt Q9QUQ5); experiment: blockers of DAMGO-evoked TRPC4 calcium flux – cell-based, second round, Fluo4, HEK293 TRPC4beta/mu-opioid, 1 µM, confirmation (AID 2637;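 active means calcium signal ratio cut to more than 3 SD under the fully stimulated control mean yet still positive, in both repeats and the primary screen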); details: at 1 µM; stronger effect = higher value
# [7] = molecular target: Short transient receptor potential channel 4 (Mus musculus) (UniProt Q9QUQ5); experiment: potentiation of DAMGO-evoked TRPC4 calcium signal – cell-based, HEK293 TRPC4/mu-opioid, Fluo-4 calcium, EC20 DAMGO, dose response (AID 434941;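 active means earlier screen potentiator hit that boosts the TRPC4 ion channel at some dose, with a dose response; inactive means no potentiation, no dose response, or not a prior hit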;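 further: calcium entry triggered by an EC20 dose of DAMGO at the co-expressed mu-opioid receptor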)
# [8] = molecular target: Short transient receptor potential channel 4 (Mus musculus) (UniProt Q9QUQ5); experiment: block of DAMGO-driven TRPC4 calcium entry – cell-based, HEK293 TRPC4/mu-opioid, Fluo-4 calcium, dose response (AID 434942;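 active means primary screen inhibitor hit that blocks the TRPC4 channel at some tested dose, yielding a dose curve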)
# [9] = molecular target: Short transient receptor potential channel 6 (Mus musculus) (UniProt Q61143); experiment: TRPC6 blockade by TRPC4 inhibitor hits – cell-based, HEK293, membrane potential dye, duplicate, selectivity assay for TRPC4 inhibitor project, confirmation (AID 434948;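 active means active in primary screen and both duplicates, each dropping signal beyond three positive-control SD with fluorescence still positive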); details: HEK293 TRPC6, membrane potential dye fluorescence, at 10 µM, stimulated with maximal-effect acetylcholine; stronger effect = higher value
# [10] = molecular target: Short transient receptor potential channel 6 (Mus musculus) (UniProt Q61143); experiment: TRPC6 opening by TRPC4 activator hits – cell-based, HEK293, membrane potential dye, duplicate, selectivity assay for TRPC4 activator project, confirmation (AID 434950;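 active means membrane potential signal rise above negative control mean plus 3 SD in both duplicates, also active in the earlier TRPC4 screen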;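 on activation: 0% = buffer only wells and 100% = acetylcholine maximal-effect wells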); details: HEK293 TRPC6, membrane potential fluorescence, at 10 µM; activation: stronger effect = higher value; outcome: activation
# [11] = molecular target: Short transient receptor potential channel 6 (Mus musculus) (UniProt Q61143); experiment: positive modulators of mouse TRPC6 channel – HEK293 cells, membrane potential dye, duplicate, selectivity assay for TRPC4 potentiator project, confirmation (AID 434952;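 active means compound raising the membrane signal above positive-control mean plus 3 SD in both repeats, and a primary screen hit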); details: HEK293 TRPC6, membrane potential dye fluorescence, at 10 µM, maximal acetylcholine added after compound; stronger effect = higher value
# [12] = molecular target: Short transient receptor potential channel 4 (Mus musculus) (UniProt Q9QUQ5); experiment: calcium flux activators in TRPC4/5HT1a cells, counter-screen for TRPC4 activator project, cell-based, second counter screen, HEK293 TRPC4/5HT1a, Fluo-4 (AID 434977;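 active means calcium signal rise above buffer-control mean plus 5 SD in both duplicates, and also a hit in the primary screen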;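 on activation: plate controls were assay buffer for no effect and maximal serotonin response for full effect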); details: Fluo-4 calcium flux, at 10 µM; stronger effect = higher value
# [13] = serotonin-gated TRPC4 signal block – cell-based, second counter screen, HEK293 TRPC4/5HT1a, Fluo-4, counter-screen for TRPC4 inhibitor project, confirmation (AID 434978;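 active means primary screen active whose calcium signal fell more than 3 SD beyond the full-serotonin control mean in both duplicate plates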;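 further: serotonin given first at submaximal then at maximal dose after compound preincubation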); details: Fluo-4 calcium flux, at 10 µM, serotonin added to trigger calcium flux; stronger effect = higher value
# [14] = test system: TRPC4 (mouse), co-expressed with 5HT1a in HEK293; experiment: enhancement of serotonin-evoked TRPC4 response – cell-based, second counter screen, HEK293 TRPC4/5HT1a, Fluo-4, counter-screen for TRPC4 potentiator project, confirmation (AID 434979;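 active means signal rise over 3 SD above mean of control wells given weak agonist, in both repeats and first screen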); details: Fluo-4 calcium flux, at 10 µM, serotonin added at its EC20 dose; stronger effect = higher value
# [15] = nonspecific calcium rise without TRPC4 – cell-based, HEK293 mu-opioid receptor line, counter-screen for TRPC4 activator project, confirmation (AID 449723); details: HEK293 mu-opioid cells, Fluo-4 calcium fluorescence, at 10 µM; stronger effect = higher value;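 further: counter screen cells carry the mu-opioid receptor alone and lack TRPC4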
# [16] = nonspecific potentiation of DAMGO calcium response – cell-based, HEK293 mu-opioid receptor line, counter-screen for TRPC4 allosteric potentiator project, confirmation (AID 449724;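 active means calcium signal rise more than 3 SD above the low-dose agonist control mean, in both duplicate plates and the primary screen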); details: HEK293 mu-opioid receptor cells, Fluo-4 calcium flux, at 10 µM, compound added before EC20 DAMGO stimulus; stronger effect = higher value
# Sequence of Short transient receptor potential channel 4 (Mus musculus) (Q9QUQ5 whole entry, looked up): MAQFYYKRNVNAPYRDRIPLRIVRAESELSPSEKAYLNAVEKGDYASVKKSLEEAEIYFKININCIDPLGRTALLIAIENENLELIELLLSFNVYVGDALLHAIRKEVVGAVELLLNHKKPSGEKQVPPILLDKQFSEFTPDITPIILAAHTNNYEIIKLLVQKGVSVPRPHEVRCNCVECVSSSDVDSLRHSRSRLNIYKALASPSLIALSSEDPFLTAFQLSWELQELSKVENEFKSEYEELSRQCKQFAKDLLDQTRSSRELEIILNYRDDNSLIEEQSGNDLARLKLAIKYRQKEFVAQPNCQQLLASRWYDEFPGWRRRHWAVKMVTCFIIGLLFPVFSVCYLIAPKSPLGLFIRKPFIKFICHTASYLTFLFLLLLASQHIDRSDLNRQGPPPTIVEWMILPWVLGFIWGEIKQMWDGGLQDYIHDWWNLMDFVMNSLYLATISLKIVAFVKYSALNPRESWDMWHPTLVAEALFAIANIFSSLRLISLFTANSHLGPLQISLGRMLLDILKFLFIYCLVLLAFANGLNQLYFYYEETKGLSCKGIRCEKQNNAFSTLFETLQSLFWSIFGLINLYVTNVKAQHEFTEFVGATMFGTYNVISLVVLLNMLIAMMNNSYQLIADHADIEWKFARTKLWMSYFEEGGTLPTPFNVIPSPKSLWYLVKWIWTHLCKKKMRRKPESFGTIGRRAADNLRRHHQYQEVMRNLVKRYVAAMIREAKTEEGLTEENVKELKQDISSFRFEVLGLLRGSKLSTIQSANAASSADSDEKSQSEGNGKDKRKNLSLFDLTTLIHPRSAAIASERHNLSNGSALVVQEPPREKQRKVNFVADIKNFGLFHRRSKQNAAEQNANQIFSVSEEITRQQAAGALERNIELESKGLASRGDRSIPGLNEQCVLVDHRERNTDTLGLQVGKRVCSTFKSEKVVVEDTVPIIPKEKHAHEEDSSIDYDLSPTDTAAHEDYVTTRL
# Sequence of Short transient receptor potential channel 6 (Mus musculus) (Q61143 whole entry, looked up): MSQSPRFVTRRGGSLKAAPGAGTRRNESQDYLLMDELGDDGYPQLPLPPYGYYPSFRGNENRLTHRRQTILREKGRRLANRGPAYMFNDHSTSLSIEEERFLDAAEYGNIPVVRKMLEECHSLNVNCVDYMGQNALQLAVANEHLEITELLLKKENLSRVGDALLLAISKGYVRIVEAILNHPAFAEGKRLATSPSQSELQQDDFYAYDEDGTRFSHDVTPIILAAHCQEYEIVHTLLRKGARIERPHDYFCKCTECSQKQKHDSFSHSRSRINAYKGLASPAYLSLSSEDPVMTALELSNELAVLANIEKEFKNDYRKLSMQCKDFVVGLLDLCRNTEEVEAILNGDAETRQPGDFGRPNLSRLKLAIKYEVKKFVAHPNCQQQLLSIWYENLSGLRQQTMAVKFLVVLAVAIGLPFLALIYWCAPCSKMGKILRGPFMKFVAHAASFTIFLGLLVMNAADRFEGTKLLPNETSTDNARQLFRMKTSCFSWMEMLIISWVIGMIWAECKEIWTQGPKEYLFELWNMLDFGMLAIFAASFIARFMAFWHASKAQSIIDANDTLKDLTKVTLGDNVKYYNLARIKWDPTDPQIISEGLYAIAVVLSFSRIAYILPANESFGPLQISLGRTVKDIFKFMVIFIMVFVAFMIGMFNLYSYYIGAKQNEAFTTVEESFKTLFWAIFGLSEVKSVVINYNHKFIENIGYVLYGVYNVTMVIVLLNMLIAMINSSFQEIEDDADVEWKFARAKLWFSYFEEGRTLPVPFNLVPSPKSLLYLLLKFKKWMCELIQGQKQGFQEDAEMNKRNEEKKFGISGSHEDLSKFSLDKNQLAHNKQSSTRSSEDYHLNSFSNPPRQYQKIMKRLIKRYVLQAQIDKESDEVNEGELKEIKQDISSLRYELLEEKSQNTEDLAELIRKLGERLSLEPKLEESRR
structure (smiles),measurement,setting,value
CNC[C@H](Cc1ccccc1)NC[C@@H](Cc1cccc2ccccc12)NCCc1ccc(C)cc1,activation,[1],228% (active)
same,outcome,[2],inactive
same,outcome,[3],inactive
same,outcome,[4],inactive
same,outcome,[5],inactive
same,outcome,[6],inactive
same,outcome,[7],inactive
same,outcome,[8],inactive
same,outcome,[9],inactive
same,outcome,[10],inactive
same,outcome,[11],inactive
same,activation,[12],68.3% (active)
same,outcome,[13],inactive
same,outcome,[14],inactive
same,activation,[15],37.9% (active)
same,outcome,[16],inactive
O=C(CC1C(=O)NCCN1Cc1ccc(-c2ccccc2)cc1)NCCc1ccccn1 (centres undefined),activation,[1],142% (active)
same,outcome,[2],inactive
same,outcome,[3],inactive
same,outcome,[4],inactive
same,outcome,[5],inactive
same,outcome,[6],inactive
same,outcome,[7],inactive
same,outcome,[8],inactive
same,outcome,[9],inactive
same,outcome,[10],inactive
same,outcome,[11],inactive
same,activation,[12],34% (active)
same,outcome,[13],inactive
same,outcome,[14],inactive
same,outcome,[15],inactive
same,outcome,[16],inactive
CNCCOc1ccc(Cl)c(Cl)c1,activation,[1],81% (active)
same,activation,[2],54% (active)
same,potentiation,[3],44% (active)
same,potentiation,[4],23% (active)
same,outcome,[5],inactive
same,outcome,[6],inactive
same,outcome,[7],inactive
same,outcome,[8],inactive
same,outcome,[9],inactive
same,activation,[10],39.5% (active)
same,outcome,[11],inactive
same,activation,[12],24.9% (active)
same,outcome,[13],inactive
same,potentiation,[14],24% (active)
same,outcome,[15],inactive
same,outcome,[16],inactive
COc1ccc(CCN(C)C(=O)C2CCCN(C3CCN(Cc4ccccc4)CC3)C2)cc1OC (centres undefined),activation,[1],143% (active)
same,activation,[2],64% (active)
same,outcome,[3],inactive
same,outcome,[4],inactive
same,outcome,[5],inactive
same,outcome,[6],inactive
same,outcome,[7],inactive
same,outcome,[8],inactive
same,outcome,[9],inactive
same,activation,[10],50% (active)
same,outcome,[11],inactive
same,activation,[12],28.9% (active)
same,outcome,[13],inactive
same,outcome,[14],inactive
same,outcome,[15],inactive
same,outcome,[16],inactive
c1ccc(Cn2nnnc2C(c2cccnc2)N2CCN(C3CCCCC3)CC2)cc1 (centres undefined),activation,[1],115% (active)
same,outcome,[2],inactive
same,outcome,[3],inactive
same,outcome,[4],inactive
same,outcome,[5],inactive
same,outcome,[6],inactive
same,outcome,[7],inactive
same,outcome,[8],inactive
same,outcome,[9],inactive
same,activation,[10],47.5% (active)
same,outcome,[11],inactive
same,activation,[12],32.6% (active)
same,outcome,[13],inactive
same,outcome,[14],inactive
same,outcome,[15],inactive
same,outcome,[16],inactive
CCCCN(CC)CCNC(=O)c1ccc2c(Cl)c3c(nc2c1)CCC3,activation,[1],166% (active)
same,activation,[2],142% (active)
same,outcome,[3],inactive
same,outcome,[4],inactive
same,outcome,[5],inactive
same,outcome,[6],inactive
same,outcome,[7],inactive
same,outcome,[8],inactive
same,outcome,[9],inactive
same,outcome,[10],inactive
same,outcome,[11],inactive
same,activation,[12],92.3% (active)
same,outcome,[13],inactive
same,outcome,[14],inactive
same,outcome,[15],inactive
same,outcome,[16],inactive
COc1ccc(CN2CCC(N(CCc3ccccc3)Cc3ccccc3)CC2)c(OC)c1,activation,[1],95% (active)
same,outcome,[2],inactive
same,outcome,[3],inactive
same,outcome,[4],inactive
same,outcome,[5],inactive
same,outcome,[6],inactive
same,outcome,[7],inactive
same,outcome,[8],inactive
same,outcome,[9],inactive
same,activation,[10],44% (active)
same,outcome,[11],inactive
same,outcome,[12],inactive
same,outcome,[13],inactive
same,outcome,[14],inactive
same,outcome,[15],inactive
same,outcome,[16],inactive
Cc1cccc(OCCC(=O)NCC(c2ccccc2)N(C)C)c1 (centres undefined),outcome,[1],inactive
same,outcome,[2],inactive
same,outcome,[3],inactive
same,outcome,[4],inactive
same,outcome,[5],inactive
same,outcome,[6],inactive
same,outcome,[7],inactive
same,outcome,[8],inactive
same,outcome,[9],inactive
same,activation,[10],52% (active)
same,outcome,[11],inactive
same,outcome,[12],inactive
same,outcome,[13],inactive
same,outcome,[14],inactive
same,outcome,[15],inactive
same,outcome,[16],inactive
Cc1onc(-c2ccccc2Cl)c1C(=O)N1CCN(C/C=C/c2ccccc2)CC1,activation,[1],190% (active)
same,outcome,[2],inactive
same,outcome,[3],inactive
same,outcome,[4],inactive
same,outcome,[5],inactive
same,outcome,[6],inactive
same,outcome,[7],inactive
same,outcome,[8],inactive
same,outcome,[9],inactive
same,activation,[10],38.5% (active)
same,outcome,[11],inactive
same,outcome,[12],inactive
same,outcome,[13],inactive
same,outcome,[14],inactive
same,outcome,[15],inactive
same,outcome,[16],inactive
O=C(NCCc1ccccn1)c1ccc(COc2ccccc2)o1,outcome,[1],inactive
same,outcome,[2],inactive
same,outcome,[3],inactive
same,outcome,[4],inactive
same,outcome,[5],inactive
same,outcome,[6],inactive
same,outcome,[7],inactive
same,outcome,[8],inactive
same,outcome,[9],inactive
same,activation,[10],35% (active)
same,outcome,[11],inactive
same,activation,[12],58.4% (active)
same,outcome,[13],inactive
same,outcome,[14],inactive
same,outcome,[15],inactive
same,outcome,[16],inactive
CCn1c(N2CCN(CC(=O)Nc3cccc(C)c3C)CC2)nc2ccccc21,activation,[1],120% (active)
same,activation,[2],57% (active)
same,outcome,[3],inactive
same,outcome,[4],inactive
same,outcome,[5],inactive
same,outcome,[6],inactive
same,outcome,[7],inactive
same,outcome,[8],inactive
same,outcome,[9],inactive
same,activation,[10],56.5% (active)
same,outcome,[11],inactive
same,activation,[12],23.9% (active)
same,outcome,[13],inactive
same,outcome,[14],inactive
same,outcome,[15],inactive
same,outcome,[16],inactive
COc1ccc(-c2nc(CSCC(=O)NC3CCN(Cc4ccccc4)CC3)c(C)o2)cc1OC,activation,[1],107% (active)
same,outcome,[2],inactive
same,outcome,[3],inactive
same,outcome,[4],inactive
same,outcome,[5],inactive
same,outcome,[6],inactive
same,outcome,[7],inactive
same,outcome,[8],inactive
same,outcome,[9],inactive
same,activation,[10],99.5% (active)
same,outcome,[11],inactive
same,activation,[12],23.1% (active)
same,outcome,[13],inactive
same,outcome,[14],inactive
same,outcome,[15],inactive
same,outcome,[16],inactive
COc1ccc2c(Cl)c(-c3nnc(SCC(=O)c4ccccc4)n3C)sc2c1,outcome,[1],inactive
same,outcome,[2],inactive
same,outcome,[3],inactive
same,outcome,[4],inactive
same,outcome,[5],inactive
same,outcome,[6],inactive
same,outcome,[7],inactive
same,outcome,[8],inactive
same,outcome,[9],inactive
same,activation,[10],35.5% (active)
same,outcome,[11],inactive
same,outcome,[12],inactive
same,outcome,[13],inactive
same,outcome,[14],inactive
same,outcome,[15],inactive
same,outcome,[16],inactive
COCCCn1c(N)c(-c2nc3ccccc3n2C)c2nc3ccccc3nc21,outcome,[1],inactive
same,outcome,[2],inactive
same,outcome,[3],inactive
same,outcome,[4],inactive
same,outcome,[5],inactive
same,outcome,[6],inactive
same,outcome,[7],inactive
same,outcome,[8],inactive
same,outcome,[9],inactive
same,activation,[10],137% (active)
same,outcome,[11],inactive
same,activation,[12],27.5% (active)
same,outcome,[13],inactive
same,outcome,[14],inactive
same,activation,[15],16.7% (active)
same,outcome,[16],inactive
